Here are results for 54 compounds from ChEMBL document CHEMBL4513216, “Probing the Open Global Health Chemical Diversity Library for Multistage-Active Starting Points for Next-Generation Antimalarials” (ACS Infect Dis, 2020).

About 8,600 (12%) of roughly 69,000 compounds showed an effect of 50% or more. For the sample, strong results were picked, then their nearest neighbours and some compounds at random.

The assay deals with Plasmodium berghei. The assay is described as follows: Screen against P. berghei liver stage (PbLuc), transformed with Luciferase, at 10uM. The following applies: tested at 10 uM. In kind it is functional, HepG2.
With `N#Cc1ccc(CN2CC3(CCCCN3c3cccnc3)CC2=O)cc1` (centres undefined), the INHIBITION came to 57.1%.
With `CNC(=O)C1CN(Cc2cc(C)on2)CCN(C2CCOCC2)C1` (centres undefined), the INHIBITION turned out to be -3.94%.
With `O=C(Nc1ccc2c(c1)C(=O)NC2)c1ccc(S(=O)(=O)C(F)(F)F)cc1`, the INHIBITION stood at 55%.
Then `CN(Cc1ccco1)[C@@H]1CN(Cc2cccnc2)C[C@@H]2CCCO[C@@H]21`, with 30.4%.
The figure for `CS(=O)(=O)N1CCC(O)(Cn2c(C3CC3)nc3ccccc3c2=O)CC1` is 38.1%.
Then `CCCc1cncnc1N1CCC(NCCc2ccc(O)cc2)CC1`, with 49.9%.
For `CCCC(=O)N1CCC2(CC1)CN(Cc1cccc(C)n1)C(=O)CO2`, the INHIBITION was 25.3%.
The figure for `O=C(c1cnccn1)N1CCCC2(CCN(Cc3cccnc3)C2)C1` (centres undefined) is -19.5%.
Then `CCCS(=O)(=O)NCc1nc(C)cc(N2CCCC2)n1`, with 56.6%.
Then `Cc1ccc(CN2CCc3ncnc(C4CC4)c3CC2)s1`, with 34.8%; and `Cc1cc(CN(C)Cc2ncc(-c3cccs3)o2)no1`, with 1.84%; and `CC1=N[C@@]2(CC[C@@H]3CN(S(=O)(=O)CC(C)C)C[C@@H]32)C(=O)N1CC(C)C`, with 40.4%.
With `CC1=Nc2c(c(=O)[nH]n2C2CCCCC2)C(c2cccnc2)S1` (centres undefined), the INHIBITION was found to be 14.2%.
The figure for `O=c1ccc2c(n1Cc1cccnc1)CCN(Cc1ccoc1)CC2` is -110%; for `O=C1CNc2ncnc(N3CCN(Cc4ccccc4)CC3)c2N1` it is 30%.
Take `Cc1c(C(=O)N2CCC3(CCCNC3=O)C2)sc2nc[nH]c(=O)c12` (centres undefined): the INHIBITION is given as 12.9%.
Then `CC(C)c1nnsc1CNC(=O)C1CCN(C(=O)C2CCCC2)CC1`, with 41.6%; and `COc1cc2c(cc1CNCc1cccnc1OC)OC(C)C2` (centres undefined), with 60.2%.
Consider `CCC(C)(COc1ncccc1Cl)NCC(=O)NCC(C)C` (centres undefined), for which the INHIBITION worked out at 57.4%.
The figure for `CCN(Cc1ccncc1)CC1(C)Cc2c(N)nc(N)nc2O1` (centres undefined) is 14.27%.
Consider `Cc1ccccc1-c1cncc(C2CCN(Cc3ccccn3)CC2)n1`, for which the INHIBITION worked out at 19.6%.
For the compound `Clc1cccc(-n2cnnn2)c1N1CCOCC1`, the INHIBITION amounted to 1.86%.
Then `CN(C)CCOC1CC2(CCN(c3cnccn3)CC2)c2ccccc21` (centres undefined), with 31.9%; and `Cc1cccc(-c2nnn3c2COC(CNS(=O)(=O)C2CC2)C3)c1` (centres undefined), with 44.8%.
Regarding `CC(=O)N[C@@H]1CN(C(=O)c2cnc3ccccc3c2)C[C@H]1O`, the INHIBITION is recorded as 22%.
Then `Cc1ccc2c(cnn2CCC(=O)NCc2csc(C)n2)c1`, with 23.6%; and `O=C(C[C@@H]1COC[C@H]2CN(C(=O)c3cccnc3)C[C@@H]12)N1CCOCC1`, with -81.1%.
The figure for `CCc1ocnc1C(=O)N1CCN(c2ccc3ccccc3c2)CC1` is 26.5%; for `Cc1ncc(CN2Cc3ccccc3OC3(CCC(CO)CC3)C2)cn1` (centres undefined) it is 47.2%; for `COc1ccc(CC(=O)N2CCN(C)c3ncccc3C2)cc1` it is 8.44%.
The figure for `Cc1cccc(C(C(=O)NC(C)(C)CN2CCOCC2)N(C)C)c1` (centres undefined) is -17.8%; for `CCN(C)S(=O)(=O)NCC1CCCN(Cc2ccccc2F)C1` (centres undefined) it is 1.74%; for `CC(C)(C)CN1CCCC(c2nccnc2Nc2cnccn2)C1` (centres undefined) it is 51.7%.
With `COc1nn(C)c2c1CCCN(C(=O)c1cscn1)C2`, the INHIBITION turned out to be 51.2%.
Then `Fc1ccc(CN2Cc3nccn3CC(CN3CCOCC3)C2)cc1` (centres undefined), with 32.2%.
The figure for `COc1ncccc1NC(=O)N(CC(C)C)C1CC1` is -2.19%; for `Cn1ccc(C(=O)N2CCc3[nH]nc(Nc4ccccc4)c3C2)n1` it is 17.04%; for `CC(=O)N1CCC2(CCCN(S(=O)(=O)c3ccccc3)C2)C1` (centres undefined) it is -60.3%.
The figure for `CN(CCO)Cc1nnc(C2CCN(CC3[C@H]4CNC[C@@H]34)CC2)n1C` (some centres undefined) is -3.55%; for `CCS(=O)(=O)N(C)c1ccc(C(=O)N2CCCC(C)C2)cc1` (centres undefined) it is 60.1%; for `O=C(c1scc2c1OCCO2)N1CCOC(Cc2ccc(F)cc2)C1` (centres undefined) it is 0.72%.
In the case of `Cc1cc(C(=O)N2CCC[C@]3(C[C@@H](OCC4CC4)CO3)C2)no1`, the INHIBITION worked out at 21.8%.
Then `Cc1cc(C(=O)Nc2ccn(CCCN3CCCC3)n2)no1`, with 38.4%; and `Cc1cccc(N2CC3(CCN(Cc4nccn4C)C3)CC2=O)c1` (centres undefined), with 52%; and `Nc1nccnc1C1CN(C(=O)c2ccnnc2)CCO1` (centres undefined), with 26.8%.
Then `Cc1cc(C)n(CC2CCCN2C(=O)c2ccc(NC3CC3)nc2)n1` (centres undefined), with -5.07%; and `NC(=O)Cn1cnc2nc3n(c2c1=O)CCC3`, with -17%; and `O=C1CC2(CCN(CC3CC3)CC2)CN1Cc1cc(F)cc(F)c1`, with 69.3%.
The figure for `Cc1ccc(OCC2CCCN(Cc3ccc(CO)o3)C2)cc1` (centres undefined) is 22.3%; for `c1cc(CN2CCC(c3nnc4n3CCCCC4)CC2)c2c(c1)OCO2` it is 29.7%.
Turning to `COc1ncccc1CNC(=O)c1cc(C)on1`, the INHIBITION came to -41.1%.
Then `O=C(c1ccncc1F)N1CC[C@@H]2CN(c3ncccn3)CCO[C@@H]2C1`, with -1.55%; and `CCc1nnc2n1CCN(C(=O)c1cnc(C3CC3)s1)C2`, with 13.9%; and `CS(=O)(=O)NCCN1CCCC1c1ccc(Cl)cc1` (centres undefined), with 50.3%.
